Measurements reported in PubChem BioAssay (EPA / NIEHS).
Inconclusive results are not listed. Activity calls are given as the source filed them. How the source made its calls, unless noted: active means hit-call score of the fitted dose curve at least 0.9, where 1 is the maximum; inactive means score below 0.9.

Legend:
[1] = CCTE_Shafer_MEA_dev_per_burst_spike_percent: CCTE's Neural Network Formation Assay for Percent of Spikes in a Burst, Shafer Lab (AID 2284032)
Summary of the method: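 Value is trapezoidal AUC over recordings on days 5, 7, 9 and 12 of the well-mean fraction of spikes falling in single-electrode bursts; rat cortical cultures exposed continuously from plating, treatment renewed DIV 5 and 9, fitted downward against DMSO.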

[2] = CCTE_Shafer_MEA_dev_active_electrodes_number: CCTE's Neural Network Formation Assay for Number of Active Electrodes, Shafer Lab (AID 2284040; active means hit-call score of the fitted dose curve at least 0.9, where 1 is the maximum)
Summary of the method: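 Developing rat cortical networks on MEAs, exposed DIV 0–12. Value is the AUC of active-electrode counts (≥5 spikes/min) from days 5, 7, 9, 12, relative to DMSO.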

[3] = CCTE_Shafer_MEA_dev_per_burst_interspike_interval: CCTE's Neural Network Formation Assay for Burst Interspike Interval, Shafer Lab (AID 2284044)
Summary of the method: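 Spontaneous activity of maturing rat cortical networks is recorded on DIV 5, 7, 9 and 12 under chronic compound exposure beginning at plating. Endpoint: burst interspike interval well-mean, collapsed into trapezoidal AUC and fitted in the negative direction relative to DMSO.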

[4] = CCTE_Shafer_MEA_dev_burst_duration_mean: CCTE's Neural Network Formation Assay for Mean Burst Duration, Shafer Lab (AID 2284045)
Summary of the method: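 Rat cortical cultures, 1.5 x 10^5 cells/well with laminin drop; continuous dosing days 0–12, media plus treatment refreshed DIV 5, 9. AxIS adaptive spike detection; mean single-electrode burst duration, AUC over four recordings, negative direction vs DMSO.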

[5] = CCTE_Shafer_MEA_dev_interburst_interval_mean: CCTE's Neural Network Formation Assay for Mean Interburst Interval, Shafer Lab (AID 2284046);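 further: well-mean interburst interval of bursting electrodes as AUC over four recording days; curve fitted for decrease in interburst interval relative to DMSO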
Summary of the method: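 Rat cortical neurons, 1.5 x 10^5 cells/well, 48-well MEA; compound from day 0 through DIV 12, media and treatment renewed DIV 5/9. Recordings DIV 5, 7, 9, 12; well-mean interburst interval → trapezoidal AUC, loss direction vs DMSO.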

[6] = CCTE_Shafer_MEA_dev_inter_network_spike_interval_mean: CCTE's Neural Network Formation Assay for Mean Inter-network Spike Interval, Shafer Lab (AID 2284047)
Summary of the method: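 Primary rat cortical neurons on PEI-coated 48-well MEAs (16 electrodes/well) were exposed from plating day 0 to DIV 12, with dosing renewed at DIV 5 and 9. Recordings at DIV 5, 7, 9, 12 were collapsed by trapezoidal AUC, loss-of-signal fit vs DMSO.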

[7] = CCTE_Shafer_MEA_dev_network_spike_number: CCTE's Neural Network Formation Assay for Number of Network Spikes, Shafer Lab (AID 2284048);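 further: synchronized bursts across electrodes counted on days 5 7 9 12 and integrated as AUC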
Summary of the method: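 Rat cortical primary cultures on 48-well MEA (16 electrodes/well); continuous exposure DIV 0–12, full medium and treatment exchange DIV 5, 9. Readout: network spike count, AxIS adaptive detection, recordings DIV 5/7/9/12 collapsed to AUC; loss-of-signal fit, DMSO baseline.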

[8] = CCTE_Shafer_MEA_dev_network_spike_peak: CCTE's Neural Network Formation Assay for Mean Number of Electrodes in Network Spike, Shafer Lab (AID 2284049)
Summary of the method: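 Network-spike peak electrode count from recordings on days 5, 7, 9 and 12 was combined as trapezoidal area under the curve. Rat cortical cultures were treated continuously from plating, with compound renewed at each feed (DIV 5, 9); fits versus DMSO.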

[9] = CCTE_Shafer_MEA_dev_spike_duration_mean: CCTE's Neural Network Formation Assay for Mean Spike Duration, Shafer Lab (AID 2284051);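 further: mean network spike duration pooled as area under curve over DIV 5 to 12 recordings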
Summary of the method: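 Rat cortical primary cultures, 48-well MEA (16 electrodes/well); compound from plating, renewed DIV 5, 9. Network spike duration (AxIS adaptive detector) recorded DIV 5/7/9/12, combined as trapezoidal AUC; loss direction vs DMSO.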

[10] = CCTE_Shafer_MEA_dev_network_spike_duration_std: CCTE's Neural Network Formation Assay for Standard Deviation of Network Spike Duration, Shafer Lab (AID 2284052);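 further: area under curve of spike duration SD across recording days 5 to 12; hits are decreases in network spike duration SD versus DMSO vehicle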
Summary of the method: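 Rat cortical cultures, 1.5 x 10^5 cells/well, exposed continuously from plating to DIV 12 with media/compound renewal at DIV 5, 9. Spontaneous activity recorded DIV 5/7/9/12, AxIS adaptive spike detector; AUC across days; negative direction vs DMSO.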

[11] = CCTE_Shafer_MEA_dev_per_network_spike_spike_number_mean: CCTE's Neural Network Formation Assay for Mean Number of Spikes in a Network Spike, Shafer Lab (AID 2284053)
Summary of the method: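 Rat cortical primary cultures on 48-well MEA; compound from day 0, re-dosed with full media change DIV 5, 9. Recorded DIV 5, 7, 9, 12; spikes in 0.05 s window at network-spike peak ÷ total network spikes; AUC; loss vs DMSO.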

[12] = CCTE_Shafer_MEA_dev_per_network_spike_spike_percent: CCTE's Neural Network Formation Assay for Percent of Spikes in a Network Spike, Shafer Lab (AID 2284054)
Summary of the method: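 Read-out: percent of spikes falling in a 0.05 s window at network-spike peak, from spontaneous MEA recordings on days 5, 7, 9 and 12; trapezoidal AUC; loss of signal versus DMSO. Rat cortical cultures, compound present throughout.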

[13] = CCTE_Shafer_MEA_dev_mutual_information_norm: CCTE's Neural Network Formation Assay for Mutual Information Normalization, Shafer Lab (AID 2284091)
Summary of the method: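 Neurons from rat cortex were seeded at 1.5 x 10^5 cells/well onto PEI-coated MEAs in a laminin drop, then exposed to compound from day 0 for twelve days. Network recordings on four days gave mutual information, summarised by AUC relative to DMSO.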

[14] = CCTE_Shafer_MEA_dev_correlation_coefficient_mean: CCTE's Neural Network Formation Assay for Mean Correlation Coefficient, Shafer Lab (AID 2284093)
Summary of the method: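 Rat cortical cultures, 1.5 x 10^5 cells/well, dosed from day 0 for 12 days. Spontaneous spikes recorded DIV 5/7/9/12; electrode-pair correlation coefficients averaged, AUC taken. Fit in loss direction vs DMSO.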

[15] = IUF_NPC1b_proliferation_BrdU_72hr: Leibniz Research Institute for Environmental Medicine (IUF) 72-hour Neural Progenitor Cell Bromodeoxyuridine (BrdU) Proliferation Assay (NPC1b) (AID 2284207)
Summary of the method: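 Luminescent BrdU ELISA measured DNA synthesis during the last 16 h of a 72 h exposure of primary human neural progenitor spheres grown with EGF and FGF. Signal was fitted relative to DMSO controls.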

[16] = IUF_NPC1a_proliferation_area_72hr: Leibniz Research Institute for Environmental Medicine (IUF) 72-hour Neural Progenitor Cell Proliferation Area Assay (NPC1a) (AID 2284208)
Summary of the method: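 Measured in 3D suspension: each well held one primary hNPC sphere grown with EGF and FGF at pH 7.2-7.6. Compound stayed on for 72 h, then area was imaged; spheres lacking growth factors defined reduced proliferation.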

[17] = IUF_NPC1_viability_72hr: Viability Assessment at 72 hours in the Leibniz Research Institute for Environmental Medicine (IUF) Neural Progenitor Cell Proliferation Assay (NPC1) (AID 2284209)
Summary of the method: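 Alamar blue fluorescence (RFU) after 72 h exposure, normalized to DMSO baseline. hNPC spheres from GW 16-19 fetal cortex, single sphere per well in growth-factor medium; no compound renewal.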

[18] = CCTE_Mundy_HCI_Cortical_Synap_Neur_Matur_NeuriteSpotCountPerNeuriteLength: CCTE's Synaptogenesis and Neurite Maturation Assay in rat cortical cells for Neurite Spot Count per Neurite Length, Mundy Lab (AID 2284210)
Summary of the method: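 Read-out: synaptophysin puncta counted along MAP2-stained neurites, normalised to neurite length, by automated high-content imaging. Rat cortical cells; AraC DIV 5; chemical dosing DIV 7; termination DIV 12. DMSO baseline.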

[19] = CCTE_Mundy_HCI_Cortical_Synap_Neur_Matur_BPCount: CCTE's Synaptogenesis and Neurite Maturation Assay in rat cortical cells for Branch Point Count, Mundy Lab (AID 2284211)
Summary of the method: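 In this multiplexed morphology assay, cortical cells from rat receive chemicals at DIV 7 and are fixed at DIV 12, then immunostained and imaged; branch points are counted, with DMSO as baseline.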

[20] = CCTE_Mundy_HCI_Cortical_NOG_NeuriteCount: CCTE's Neurite Outgrowth Assay in rat cortical cells for Neurite Count, Mundy Lab (AID 2284212);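 further: cells fixed about two days after chemical exposure began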
Summary of the method: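 Rat cortical primary cells; compound added 2 h post-plating, 1/10 dilution of working solution. Anti-betaIII-tubulin/AF488 ICC; ArrayScan neurite count vs DMSO.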

[21] = CCTE_Mundy_HCI_Cortical_NOG_NeuriteLength: CCTE's Neurite Outgrowth Assay in rat cortical cells for Neurite Length, Mundy Lab (AID 2284213)
Summary of the method: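 First, rat primary cortical cells were plated and, 2 h later, given test chemical as a 1/10 dilution. Finally, βIII-tubulin immunostaining enabled automated imaging of neurite length.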

[22] = CCTE_Mundy_HCI_Cortical_Synap_Neur_Matur_NeuriteLength: CCTE's Synaptogenesis and Neurite Maturation Assay in rat cortical cells for Neurite Length, Mundy Lab (AID 2284214)
Summary of the method: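 Read-out: high-content imaging of MAP2-labelled neurites, with synaptophysin and Hoechst co-stain, in rat cortical cultures fixed at DIV 12. Activity fitted in positive direction relative to DMSO baseline.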

[23] = CCTE_Mundy_HCI_Cortical_Synap_Neur_Matur_NeuriteSpotCountPerNeuron: CCTE's Synaptogenesis and Neurite Maturation Assay in rat cortical cells for Neurite Spot Count per Neuron Count, Mundy Lab (AID 2284215)
Summary of the method: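 Developing rat cortical neurons, with glia suppressed by AraC, are exposed to chemicals from DIV 7 to DIV 12. Automated fluorescence imaging of MAP2-labelled neurites and synaptophysin puncta yields a count per neuron, normalised against DMSO wells.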

Measured: AC50

Cc1[nH]n(C)c(=O)c1C(=O)c1ccc(C(F)(F)F)cc1S(C)(=O)=O
active: [15] 43.4 µM
inactive: all other assays above
